Results filed as inconclusive are left out. The source made the active and inactive calls. Unless noted, the call rests on the fitted dose curve; in most records, active means well fitted curve in the direction sought with a large enough effect; inconclusive means small, poorly fitted or top-dose-only effect, or another doubt; inactive means no such curve, though single readings can be large; an effect the other way counts as inactive or inconclusive.
How the values were obtained:
[1] = qHTS to identify inhibitors of the type 1 interferon - major histocompatibility complex class I in skeletal muscle: primary screen against the NCATS Pharmaceutical Collection (AID 1347407);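 further: luminescence of HiBiT knocked into endogenous HLA-B as interferon-induced MHC class I level; on the % scale 0 is the no-effect control and ±100 the full control effect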
Procedure, shortened: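 Immortalized human myoblasts (C25cl48) with HiBiT knocked into endogenous HLA-B*08:01 were stimulated with 4 ng/ml IFN-beta and treated with compounds (8-point, 1:5, top 46 uM final) for 24 h at 37 C; HiBiT lytic luminescence read.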

[2] = molecular target: Protein phosphatase 1D (Homo sapiens) (UniProt O15297); test: RapidFire Mass Spectrometry qHTS Assay for Modulators of WT P53-Induced Phosphatase 1 (WIP1) (AID 1347424);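 further: amount of dephosphorylated VEPPL-S-QETFS peptide product formed by WIP1; series mostly up to about 63 µM; plate controls were DMSO wells for no effect and GSK830371 inhibitor control at 10 µM for full effect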
Sequence of Protein phosphatase 1D (Homo sapiens) (O15297 whole entry, looked up): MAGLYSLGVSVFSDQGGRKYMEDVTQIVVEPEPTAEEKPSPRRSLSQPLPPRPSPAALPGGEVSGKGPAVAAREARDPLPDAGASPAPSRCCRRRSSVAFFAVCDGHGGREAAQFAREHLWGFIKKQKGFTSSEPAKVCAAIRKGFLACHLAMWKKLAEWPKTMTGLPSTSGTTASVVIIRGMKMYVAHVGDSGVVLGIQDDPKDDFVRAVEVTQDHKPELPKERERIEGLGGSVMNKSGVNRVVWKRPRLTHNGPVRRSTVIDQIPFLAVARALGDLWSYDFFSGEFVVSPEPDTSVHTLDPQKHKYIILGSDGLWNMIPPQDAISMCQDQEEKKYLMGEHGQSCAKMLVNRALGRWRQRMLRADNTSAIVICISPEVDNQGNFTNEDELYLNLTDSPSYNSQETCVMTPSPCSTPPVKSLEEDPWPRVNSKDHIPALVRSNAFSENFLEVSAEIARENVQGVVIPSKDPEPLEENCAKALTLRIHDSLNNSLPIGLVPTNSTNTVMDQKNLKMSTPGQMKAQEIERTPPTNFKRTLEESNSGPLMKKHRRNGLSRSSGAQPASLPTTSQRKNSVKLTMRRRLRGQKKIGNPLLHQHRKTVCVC
Procedure, shortened: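 WIP1 (10 nM final) was preincubated 1 h at room temperature with compounds in Tris-HCl pH 7.5, 30 mM MgCl2, TCEP, EGTA, BSA; 2 uM VEPPL-pS-QETFS phosphopeptide was added for 5 min, quenched with formic acid, and dephosphorylated product quantified by RapidFire MS.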

[3] = molecular target: Protein phosphatase 1D (Homo sapiens) (UniProt O15297); test: Rhodamine-PBP qHTS Assay for Modulators of WT P53-Induced Phosphatase 1 (WIP1) (AID 1347425); further: % of control where 0% means no effect
Procedure, shortened: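 Read-out: Rhodamine-PBP fluorescence (ex 525/em 598 nm) for released Pi, read each minute for 11 min after adding 10 uM VEPPL-pS-QETFS; signal taken as f1 minus pre-substrate f0. Enzyme 5 nM WIP1 with 1 hr room-temperature compound preincubation.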

[4] = Primary qHTS for inhibitors of La Crosse Virus (LACV) - induced cell death in SH-SY5Y cells (AID 1508616);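 further: top concentration of the series differs between compounds; 0% = infected DMSO wells and 100% = uninfected DMSO wells; higher means more rescue of cells from virus-induced death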
Procedure, shortened: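 Protection against LACV-induced cell death is scored in SH-SY5Y cells exposed to compounds and virus (0.01 MOI) for 6 days. Data normalized to virus-infected DMSO wells and virus-free DMSO wells.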

[5] = molecular target: Calcium and integrin-binding protein 1 (Homo sapiens) (UniProt Q99828); test: Primary qHTS for Identification of Calcium Integrin Binding Protein 1 (CIB1) Competitor (AID 1508620);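 further: GST tagged CIB1 binding a fluorescein labelled alphaIIb integrin peptide tracer; top concentration of the series differs between compounds; on the % scale 0 is the no-effect control and ±100 the full control effect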
Sequence of Calcium and integrin-binding protein 1 (Homo sapiens) (Q99828 whole entry, looked up): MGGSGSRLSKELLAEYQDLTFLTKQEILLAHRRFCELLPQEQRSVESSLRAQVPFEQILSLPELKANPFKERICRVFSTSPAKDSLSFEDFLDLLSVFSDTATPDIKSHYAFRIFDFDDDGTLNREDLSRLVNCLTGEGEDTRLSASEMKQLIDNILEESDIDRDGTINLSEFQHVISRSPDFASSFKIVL
Procedure, shortened: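 Fluorescence polarization competition: CIB1-GST (1 uM final) preincubated with compound 15 min at room temperature, then FITC-labeled alphaIIb peptide (100 nM final) added for another 15 min. Polarization read at Ex 480/Em 540.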

[6] = A High-Content qHTS Against Drug Library for the Identification of Small Molecules that Inhibit DYT1 Early Onset Primary Dystonia-Associated Cell Pathology (AID 1645839; calls by dose curve; further: series mostly up to about 46 µM)
Procedure, shortened: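 Readout: %pathology, the punctate EGFP-TorsinA distribution from imaging, as the primary channel and cell count as the toxicity counterscreen. HEK293 Flp-In cells expressing delE TorsinA were induced with tetracycline and treated with compound for 48 h.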

[7] = molecular target: Cytochrome P450 2D6 (Homo sapiens) (UniProt P10635); test: Cytochrome P450 family 2 subfamily D member 6 (CYP2D6) small molecule antagonists: luciferase biochemical (cell-free) qHTS assay (AID 1645840; active means well fitted curve in the direction sought with a large enough effect in the repeat runs; an effect the other way counts as inactive or inconclusive; further: nearly all actives have a fitted effect of over 55% in size; further: potency means the concentration at half of the fitted maximal effect; on activity change, negative = inhibition: series mostly up to about 57 µM; on the % scale 0 is the no-effect control and ±100 the full control effect)
Sequence of Cytochrome P450 2D6 (Homo sapiens) (P10635 whole entry, looked up): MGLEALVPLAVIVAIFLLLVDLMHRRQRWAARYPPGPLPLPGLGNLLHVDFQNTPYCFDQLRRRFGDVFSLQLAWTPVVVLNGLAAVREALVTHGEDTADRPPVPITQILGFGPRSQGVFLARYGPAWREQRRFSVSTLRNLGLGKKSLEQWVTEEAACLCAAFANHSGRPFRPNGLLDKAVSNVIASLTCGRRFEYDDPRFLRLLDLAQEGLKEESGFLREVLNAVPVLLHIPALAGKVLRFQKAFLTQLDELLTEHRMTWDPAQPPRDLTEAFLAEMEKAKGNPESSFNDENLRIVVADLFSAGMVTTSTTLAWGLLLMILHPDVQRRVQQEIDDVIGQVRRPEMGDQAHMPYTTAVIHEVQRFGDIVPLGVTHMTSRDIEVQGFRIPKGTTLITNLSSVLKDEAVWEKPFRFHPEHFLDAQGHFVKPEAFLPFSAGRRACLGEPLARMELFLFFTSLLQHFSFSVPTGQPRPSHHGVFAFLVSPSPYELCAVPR
Procedure, shortened: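 P450-Glo luminescent screen: recombinant CYP2D6 enzyme–proluciferin substrate mix preincubated with compound 10 min at room temperature, then NADPH regeneration added for 1 h at room temperature. Detection reagent added for 20 min; luciferin light read as relative luminescence units.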

[8] = Primary qHTS for small molecule stabilizers of the endoplasmic reticulum resident proteome: Secreted ER Calcium Modulated Protein (SERCaMP) assay (AID 1508630); further: on the % scale 0 is the no-effect control and ±100 the full control effect
Procedure, shortened: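 GLuc-SERCaMP-expressing SH-SY5Y cells, pretreated 16 h with compound, are challenged with thapsigargin to empty ER calcium stores; after 4 h, coelenterazine is added directly to the medium and luminescence is imaged.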

CCOC(=O)OC(C)OC(=O)[C@@H]1N2C(=O)[C@@H](NC(=O)[C@H](N)c3ccccc3)[C@H]2SC1(C)C (stereo partly drawn)
inactive: outcome [1] | outcome [2] | outcome [3] | outcome [4] | outcome [5] | Potency [6]

O=C(OOC(=O)c1ccccc1)c1ccccc1
inactive: outcome [1] | outcome [2] | outcome [3] | outcome [4] | outcome [5] | Potency [6] | Potency [7]

NC(=O)NS(=O)(=O)c1ccc(N)cc1
inactive: outcome [1] | outcome [2] | outcome [3] | outcome [4] | outcome [5] | Potency [6] | Potency [7]

CCc1nnc(NS(=O)(=O)c2ccc(N)cc2)s1
inactive: outcome [1] | outcome [2] | outcome [3] | outcome [4] | outcome [5] | Potency [6] | Potency [7]

CC(C)CCOC(=O)c1ccc(N(C)C)cc1
inactive: outcome [1] | outcome [2] | outcome [3] | outcome [4] | outcome [5] | Potency [6] | Potency [7]

CC(=O)Nc1ccc(C(=O)O)cc1
inactive: outcome [1] | outcome [2] | outcome [3] | outcome [4] | outcome [5] | Potency [6] | Potency [7]

O=C(O)c1ccc(OCCCOc2ccc(C(=O)O)cc2)cc1
active: Potency [7] 12.3 µM
inactive: outcome [1] | outcome [2] | outcome [3] | outcome [4] | outcome [5] | Potency [6]

CC(C)c1cc2c(cc1S(=O)(=O)O)[C@@]1(C)CCC[C@@](C)(C(=O)O)[C@@H]1CC2
inactive: outcome [1] | outcome [2] | outcome [3] | outcome [4] | outcome [5] | Potency [6] | Potency [7]

C/C=C1\[C@H]2C=C(C)C[C@]1(N)c1ccc(=O)[nH]c1C2
inactive: outcome [1] | outcome [2] | outcome [3] | outcome [4] | outcome [5] | Potency [6] | Potency [7]

CCC(C)(CN(C)C)OC(=O)c1ccccc1 (stereo not drawn)
inactive: outcome [1] | outcome [2] | outcome [3] | outcome [4] | outcome [5] | Potency [6]

CC(=O)SC[C@@H](Cc1ccccc1)C(=O)NCC(=O)OCc1ccccc1
active: Potency [7] 6.17 µM
inactive: outcome [1] | outcome [2] | outcome [3] | outcome [4] | outcome [5] | Potency [6]

COc1ccccc1OCC(O)CO (stereo not drawn)
inactive: outcome [1] | outcome [2] | outcome [3] | outcome [4] | outcome [5] | Potency [6]

NS(=O)(=O)c1cc(C2(O)NC(=O)c3ccccc32)ccc1Cl (stereo not drawn)
inactive: outcome [1] | outcome [2] | outcome [3] | outcome [4] | outcome [5] | Potency [6]

Cc1c(NC(=O)c2cccnc2)c(=O)n(-c2ccccc2)n1C
inactive: outcome [1] | outcome [2] | outcome [3] | outcome [4] | outcome [5] | Potency [6] | Potency [7]

CCCCCCCCCCCCCCCCCCO
inactive: outcome [1] | outcome [2] | outcome [3] | outcome [4] | outcome [5] | Potency [6] | Potency [7]

Cc1c(NC(C)C)c(=O)n(-c2ccccc2)n1C
inactive: outcome [1] | outcome [2] | outcome [3] | outcome [4] | outcome [5] | Potency [6]

CN1C[C@@H]2C[C@H]1CN2c1cc2c(cc1F)c(=O)c(C(=O)O)cn2C1CC1
inactive: outcome [1] | outcome [2] | outcome [3] | outcome [4] | outcome [8] | Potency [6] | Potency [7]

COC(=O)c1cccnc1
inactive: outcome [1] | outcome [2] | outcome [3] | outcome [4] | outcome [5] | Potency [6] | Potency [7]

CCN[C@H]1CN(CCCOC)S(=O)(=O)c2sc(S(N)(=O)=O)cc21
inactive: outcome [1] | outcome [2] | outcome [3] | outcome [4] | outcome [5] | Potency [6]

CC(=O)N1C[C@H](O)C[C@H]1C(=O)O
inactive: outcome [1] | outcome [2] | outcome [3] | outcome [4] | outcome [5] | Potency [6] | Potency [7]

Cc1ccccc1N=Nc1ccc(N=Nc2c(O)ccc3ccccc23)c(C)c1
inactive: outcome [1] | outcome [2] | outcome [3] | outcome [4] | outcome [5] | Potency [6]

CC(C)NC[C@@H](O)COc1ccc(CC(N)=O)cc1
inactive: outcome [1] | outcome [2] | outcome [3] | outcome [4] | outcome [5] | Potency [6]

CC(=O)N[C@H]1[C@H]([C@H](O)[C@H](O)CO)OC(C(=O)O)=C[C@@H]1N=C(N)N
inactive: outcome [1] | outcome [2] | outcome [3] | outcome [4] | outcome [5] | Potency [6] | Potency [7]

COC(=O)N/N=C/c1c[n+]([O-])c2ccccc2[n+]1[O-]
inactive: outcome [1] | outcome [2] | outcome [3] | outcome [4] | outcome [5] | Potency [6] | Potency [7]

O=C(O)Cc1cn(-c2ccccc2)nc1-c1ccc(Cl)cc1
inactive: outcome [1] | outcome [2] | outcome [3] | outcome [4] | outcome [5] | Potency [6] | Potency [7]

NS(=O)(=O)c1ccc(NC(=O)CCC(=O)O)cc1
inactive: outcome [1] | outcome [2] | outcome [3] | outcome [4] | outcome [5] | Potency [6] | Potency [7]

CC(=O)N(CC(O)CO)c1c(I)c(C(=O)NCC(O)CO)c(I)c(C(=O)NCC(O)CO)c1I (stereo not drawn)
inactive: outcome [1] | outcome [2] | outcome [3] | outcome [4] | outcome [5] | Potency [6] | Potency [7]

CC(=O)Oc1cccc(O)c1
inactive: outcome [1] | outcome [2] | outcome [3] | outcome [4] | outcome [5] | Potency [6] | Potency [7]

COc1nccnc1NS(=O)(=O)c1ccc(N)cc1
inactive: outcome [1] | outcome [2] | outcome [3] | outcome [4] | outcome [5] | Potency [6] | Potency [7]

NC(=O)CCCCC1CCSS1 (stereo not drawn)
inactive: outcome [1] | outcome [2] | outcome [3] | outcome [4] | outcome [5] | Potency [6] | Potency [7]

N[C@@H](Cc1ccc(O)cc1)C(=O)O
inactive: activity change, negative = inhibition [1] -1.9% [at 9.18 µM] | activity change, negative = inhibition [2] 3.61% [at 12.6 µM] | activity change, negative = inhibition [3] 8.22% [at 11.5 µM] | activity change [4] 20.5% [at 0.858 µM] | outcome [5] | % pathology change, negative = correction [6] -10.7% [at 9.22 µM]

— PubChem BioAssay (NCATS)
